The source of these data is ChEMBL document CHEMBL3988442, “University of Dundee, Small-Polar-MMV Screening Library” (2021).

For some of these results: Entries with a potency or affinity are not part of this list. Where only a bound is given, the exact number is not on record here.

Experiment [1] addresses T1, Methionyl-tRNA synthetase, putative (Leishmania donovani (strain BPK282A1)) (UniProt E9BF75).
T1 sequence (whole entry): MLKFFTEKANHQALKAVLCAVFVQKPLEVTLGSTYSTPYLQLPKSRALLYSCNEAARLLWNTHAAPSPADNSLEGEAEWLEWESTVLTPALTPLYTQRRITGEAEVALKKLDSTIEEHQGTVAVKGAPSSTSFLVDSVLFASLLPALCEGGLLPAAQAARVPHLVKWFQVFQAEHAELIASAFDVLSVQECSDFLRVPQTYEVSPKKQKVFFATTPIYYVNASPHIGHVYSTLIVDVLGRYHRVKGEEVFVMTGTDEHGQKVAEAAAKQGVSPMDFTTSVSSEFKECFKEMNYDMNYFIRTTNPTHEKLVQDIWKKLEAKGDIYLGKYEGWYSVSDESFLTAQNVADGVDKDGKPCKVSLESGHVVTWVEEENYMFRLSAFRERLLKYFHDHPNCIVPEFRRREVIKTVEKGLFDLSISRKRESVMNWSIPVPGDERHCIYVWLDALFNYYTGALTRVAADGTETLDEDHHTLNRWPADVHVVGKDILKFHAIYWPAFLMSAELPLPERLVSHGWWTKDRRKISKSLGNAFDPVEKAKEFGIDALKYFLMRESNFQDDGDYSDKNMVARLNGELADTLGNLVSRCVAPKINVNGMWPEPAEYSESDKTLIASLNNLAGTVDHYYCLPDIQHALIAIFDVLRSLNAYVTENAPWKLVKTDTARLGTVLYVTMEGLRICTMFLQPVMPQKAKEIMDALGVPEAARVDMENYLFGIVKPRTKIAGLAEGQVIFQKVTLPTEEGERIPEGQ
The experiment is described as follows: Leishmania donovani Methionine tRNA synthetase (LdMetRS):v7. Dose response assay. More on the design: conc 80 nM, time 150 minutes. The experiment is classed as functional.

For experiment [2], the target named is Protein translocase subunit SecA (Escherichia coli (strain K12)) (UniProt P10408). The experiment is described as follows: Assay to Identify E. coli SecA ATPase Inhibitors. The experiment is classed as functional. More on the design: scale not given: direction of the effect not stated beside the values. The note with it: 30 µM.
The target in experiment [3] is T2, Ubiquitin-activating enzyme e1, putative (Leishmania donovani (strain BPK282A1)) (UniProt E9BSI1).
T2 sequence (whole entry): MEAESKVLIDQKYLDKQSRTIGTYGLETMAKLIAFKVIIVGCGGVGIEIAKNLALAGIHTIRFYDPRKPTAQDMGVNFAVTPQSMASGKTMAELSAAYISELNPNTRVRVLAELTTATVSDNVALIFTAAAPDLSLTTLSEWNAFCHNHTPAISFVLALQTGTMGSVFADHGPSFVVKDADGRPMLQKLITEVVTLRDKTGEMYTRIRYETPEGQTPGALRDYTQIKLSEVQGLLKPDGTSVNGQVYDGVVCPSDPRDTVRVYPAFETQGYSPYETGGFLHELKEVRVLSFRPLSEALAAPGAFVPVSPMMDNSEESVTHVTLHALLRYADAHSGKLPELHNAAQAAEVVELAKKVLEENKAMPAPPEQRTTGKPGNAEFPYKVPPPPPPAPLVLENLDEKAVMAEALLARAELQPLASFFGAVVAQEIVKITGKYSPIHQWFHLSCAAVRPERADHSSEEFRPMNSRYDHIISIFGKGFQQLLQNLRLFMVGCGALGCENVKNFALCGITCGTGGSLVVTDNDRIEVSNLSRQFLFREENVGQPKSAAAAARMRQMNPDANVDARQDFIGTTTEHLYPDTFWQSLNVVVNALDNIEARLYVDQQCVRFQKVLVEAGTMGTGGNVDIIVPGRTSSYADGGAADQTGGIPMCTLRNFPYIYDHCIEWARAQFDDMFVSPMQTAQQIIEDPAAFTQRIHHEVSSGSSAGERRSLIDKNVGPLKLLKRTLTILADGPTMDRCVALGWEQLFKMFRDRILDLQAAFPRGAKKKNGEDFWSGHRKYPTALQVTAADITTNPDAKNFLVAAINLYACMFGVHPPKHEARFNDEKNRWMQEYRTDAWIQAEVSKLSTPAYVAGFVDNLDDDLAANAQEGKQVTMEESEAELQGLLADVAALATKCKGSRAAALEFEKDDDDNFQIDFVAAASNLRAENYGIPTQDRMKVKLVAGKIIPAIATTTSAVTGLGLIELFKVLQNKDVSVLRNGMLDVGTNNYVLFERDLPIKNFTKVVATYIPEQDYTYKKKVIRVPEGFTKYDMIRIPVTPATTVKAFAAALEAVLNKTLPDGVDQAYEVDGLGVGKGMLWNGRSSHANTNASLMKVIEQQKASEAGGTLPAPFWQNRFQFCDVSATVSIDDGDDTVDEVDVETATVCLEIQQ
The experiment is described as follows: Leishmania donovani Ubiquitin Activating Enzyme (LdE1). Also on record: scale not given: direction of the effect not stated beside the values. The note with it: 30 µM. Format: functional.

Experiment [4] has as its target AMP-activated protein kinase, AMPK (Homo sapiens) (UniProt P54646+O43741+P54619+Q9UGJ0+Q9Y478+Q13131+Q9UGI9). The experiment can be described thus: AMP-dependent Kinase enzyme assay. An in vitro enzyme assay that detects ADP turnover that is directly proportional to AMPK activity. This uses naive AMPK that is activated during the assay with MK-8722. The experiment is classed as functional. More on the design: scale not given: direction of the effect not stated beside the values. To be noted: 30 µM.

The target of experiment [5] is Sialic acid-binding Ig-like lectin 9 (Homo sapiens) (UniProt Q9Y336). The experiment is described as follows: Hs-Siglec9 ALPHAscreen SOP 20170721. To be noted: 10 µM. More on the design: scale not given: direction of the effect not stated beside the values.
For the next experiment, the system named is Trypanosoma cruzi. The experiment can be described thus: Trypanosoma cruzi phosphomannomutase and mannose-1-phosphate guanylyltransferase assay. Also on record: scale not given: direction of the effect not stated beside the values. The note with it: 10 µM. Format: functional.
The target in experiment [6] is T3, Arginase-2, mitochondrial (Homo sapiens) (UniProt P78540).
T3 sequence (whole entry): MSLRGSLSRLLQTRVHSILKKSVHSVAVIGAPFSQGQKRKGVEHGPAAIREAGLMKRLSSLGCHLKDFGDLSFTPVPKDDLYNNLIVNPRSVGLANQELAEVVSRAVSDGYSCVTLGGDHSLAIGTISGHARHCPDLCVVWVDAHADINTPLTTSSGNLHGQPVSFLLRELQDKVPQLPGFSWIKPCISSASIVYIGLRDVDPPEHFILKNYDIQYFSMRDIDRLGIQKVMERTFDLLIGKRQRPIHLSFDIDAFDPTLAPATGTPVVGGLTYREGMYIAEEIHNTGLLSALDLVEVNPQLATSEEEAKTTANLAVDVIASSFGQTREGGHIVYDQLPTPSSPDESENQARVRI
The experiment is described as follows: in vitro enzyme assay to detect the production of urea directly proportional to the activity of Arginase II. Format: functional. Also on record: scale not given: in the data most compounds retested in dose-response had high values.

In experiment [7] the target is T4, Proteasome subunit beta (Trypanosoma cruzi) (UniProt O96673).
T4 sequence (whole entry): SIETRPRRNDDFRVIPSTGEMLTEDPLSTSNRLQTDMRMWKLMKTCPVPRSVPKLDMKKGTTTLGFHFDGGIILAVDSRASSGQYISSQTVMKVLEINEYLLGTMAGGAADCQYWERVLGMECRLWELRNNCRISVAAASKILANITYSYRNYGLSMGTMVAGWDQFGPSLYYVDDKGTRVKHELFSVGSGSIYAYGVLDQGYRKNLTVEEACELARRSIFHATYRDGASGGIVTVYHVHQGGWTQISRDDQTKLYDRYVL
The experiment is described as follows: Trypanosoma cruzi proteasome chymotrypsin-like activity (TcProtChymo) assay. The experiment is classed as functional. To be noted: 9.37 µM. More on the design: scale not given: in the data most compounds retested in dose-response had high values.

For the next experiment, the species on record is Homo sapiens. The experiment is described as follows: To identify inhibition of the IFN signalling (Jak-Stat) pathway via expression of an eGFP reporter gene under the control of an IFN-stimulated response element (ISRE) containing MxA promoter. The experiment is classed as functional. To be noted: 30 µM. Also on record: scale not given: direction of the effect not stated beside the values.

Experiment [8] concerns the target T5, Tyrosyl-tRNA synthetase, putative (Trypanosoma cruzi (strain CL Brener)) (UniProt Q4DSP6).
T5 sequence (whole entry): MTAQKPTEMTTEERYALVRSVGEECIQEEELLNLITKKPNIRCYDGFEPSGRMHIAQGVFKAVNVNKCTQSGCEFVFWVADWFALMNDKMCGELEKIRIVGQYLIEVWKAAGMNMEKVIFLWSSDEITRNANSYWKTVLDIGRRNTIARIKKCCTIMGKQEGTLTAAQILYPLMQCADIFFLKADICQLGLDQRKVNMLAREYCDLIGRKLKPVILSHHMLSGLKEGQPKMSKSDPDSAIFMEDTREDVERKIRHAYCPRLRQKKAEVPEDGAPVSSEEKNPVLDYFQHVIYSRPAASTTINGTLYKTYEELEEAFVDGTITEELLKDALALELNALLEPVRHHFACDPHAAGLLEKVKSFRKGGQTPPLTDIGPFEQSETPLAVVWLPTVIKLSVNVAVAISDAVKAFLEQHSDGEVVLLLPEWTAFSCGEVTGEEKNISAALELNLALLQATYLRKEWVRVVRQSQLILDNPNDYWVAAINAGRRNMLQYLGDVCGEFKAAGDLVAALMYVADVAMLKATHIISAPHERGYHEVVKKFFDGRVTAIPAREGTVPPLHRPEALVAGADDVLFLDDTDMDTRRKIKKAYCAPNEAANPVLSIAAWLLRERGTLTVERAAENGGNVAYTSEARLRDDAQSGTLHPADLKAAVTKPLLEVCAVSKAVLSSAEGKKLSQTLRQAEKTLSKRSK
The experiment can be described thus: Trypanosoma cruzi tyrosyl tRNA synthetase (TcYRS) _High Tyrosine SOP. Format: functional. More on the design: scale not given: in the data most compounds retested in dose-response had high values. The note with it: 30 µM.

The target in experiment [9] is T5, Tyrosyl-tRNA synthetase, putative (Trypanosoma cruzi (strain CL Brener)). The experiment is described as follows: Trypanosoma cruzi tyrosyl tRNA synthetase (TcYRS) SOP. Also on record: scale not given: direction of the effect not stated beside the values. The note with it: 30 µM. The experiment is classed as functional.
Experiment [10] addresses Chromo domain-containing protein 1 (Saccharomyces cerevisiae (strain ATCC 204508 / S288c) (Baker's yeast)) (UniProt P32657). The experiment is described as follows: ScCHD-1 Enzyme Inhibition Assay. The experiment is classed as functional. More on the design: scale not given: in the data most compounds retested in dose-response had high values. The note with it: 30 µM.

Sequence of Sialic acid-binding Ig-like lectin 9 (Homo sapiens) (Q9Y336 whole entry): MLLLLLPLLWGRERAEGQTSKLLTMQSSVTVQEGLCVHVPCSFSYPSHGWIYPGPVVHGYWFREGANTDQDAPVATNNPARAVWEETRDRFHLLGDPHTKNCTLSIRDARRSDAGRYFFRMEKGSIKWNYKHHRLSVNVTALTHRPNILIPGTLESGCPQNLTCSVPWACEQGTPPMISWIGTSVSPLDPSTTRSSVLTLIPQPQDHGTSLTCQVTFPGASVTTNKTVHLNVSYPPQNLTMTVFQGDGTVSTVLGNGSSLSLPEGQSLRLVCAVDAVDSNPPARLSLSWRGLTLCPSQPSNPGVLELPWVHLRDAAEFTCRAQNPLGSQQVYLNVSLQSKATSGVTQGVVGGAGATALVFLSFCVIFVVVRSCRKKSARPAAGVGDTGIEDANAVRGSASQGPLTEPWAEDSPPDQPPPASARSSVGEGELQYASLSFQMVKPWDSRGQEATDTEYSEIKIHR
Sequence of Protein translocase subunit SecA (Escherichia coli (strain K12)) (P10408 whole entry): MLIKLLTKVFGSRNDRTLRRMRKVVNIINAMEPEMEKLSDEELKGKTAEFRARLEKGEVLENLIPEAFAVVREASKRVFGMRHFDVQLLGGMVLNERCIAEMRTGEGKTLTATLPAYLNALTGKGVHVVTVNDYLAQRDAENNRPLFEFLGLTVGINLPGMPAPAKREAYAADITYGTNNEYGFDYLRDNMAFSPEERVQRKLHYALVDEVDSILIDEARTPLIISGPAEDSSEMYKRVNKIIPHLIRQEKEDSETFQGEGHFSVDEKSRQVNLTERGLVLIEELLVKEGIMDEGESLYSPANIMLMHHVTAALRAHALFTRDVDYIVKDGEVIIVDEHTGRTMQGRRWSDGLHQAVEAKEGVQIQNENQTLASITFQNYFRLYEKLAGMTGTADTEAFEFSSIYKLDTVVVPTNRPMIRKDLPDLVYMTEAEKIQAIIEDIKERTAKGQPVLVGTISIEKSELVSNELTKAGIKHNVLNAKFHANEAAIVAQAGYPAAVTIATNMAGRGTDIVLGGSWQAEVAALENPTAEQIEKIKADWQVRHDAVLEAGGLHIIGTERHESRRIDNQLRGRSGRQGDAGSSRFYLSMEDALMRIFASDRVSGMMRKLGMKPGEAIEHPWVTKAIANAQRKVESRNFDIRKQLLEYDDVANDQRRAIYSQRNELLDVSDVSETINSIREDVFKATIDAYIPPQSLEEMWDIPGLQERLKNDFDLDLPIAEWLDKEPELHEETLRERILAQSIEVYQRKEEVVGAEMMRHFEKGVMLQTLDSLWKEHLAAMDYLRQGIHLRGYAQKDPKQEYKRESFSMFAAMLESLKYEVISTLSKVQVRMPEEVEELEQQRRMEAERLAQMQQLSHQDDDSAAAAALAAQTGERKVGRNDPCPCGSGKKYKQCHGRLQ
Sequence of Chromo domain-containing protein 1 (Saccharomyces cerevisiae (strain ATCC 204508 / S288c) (Baker's yeast)) (P32657 whole entry, the tested form may be a part): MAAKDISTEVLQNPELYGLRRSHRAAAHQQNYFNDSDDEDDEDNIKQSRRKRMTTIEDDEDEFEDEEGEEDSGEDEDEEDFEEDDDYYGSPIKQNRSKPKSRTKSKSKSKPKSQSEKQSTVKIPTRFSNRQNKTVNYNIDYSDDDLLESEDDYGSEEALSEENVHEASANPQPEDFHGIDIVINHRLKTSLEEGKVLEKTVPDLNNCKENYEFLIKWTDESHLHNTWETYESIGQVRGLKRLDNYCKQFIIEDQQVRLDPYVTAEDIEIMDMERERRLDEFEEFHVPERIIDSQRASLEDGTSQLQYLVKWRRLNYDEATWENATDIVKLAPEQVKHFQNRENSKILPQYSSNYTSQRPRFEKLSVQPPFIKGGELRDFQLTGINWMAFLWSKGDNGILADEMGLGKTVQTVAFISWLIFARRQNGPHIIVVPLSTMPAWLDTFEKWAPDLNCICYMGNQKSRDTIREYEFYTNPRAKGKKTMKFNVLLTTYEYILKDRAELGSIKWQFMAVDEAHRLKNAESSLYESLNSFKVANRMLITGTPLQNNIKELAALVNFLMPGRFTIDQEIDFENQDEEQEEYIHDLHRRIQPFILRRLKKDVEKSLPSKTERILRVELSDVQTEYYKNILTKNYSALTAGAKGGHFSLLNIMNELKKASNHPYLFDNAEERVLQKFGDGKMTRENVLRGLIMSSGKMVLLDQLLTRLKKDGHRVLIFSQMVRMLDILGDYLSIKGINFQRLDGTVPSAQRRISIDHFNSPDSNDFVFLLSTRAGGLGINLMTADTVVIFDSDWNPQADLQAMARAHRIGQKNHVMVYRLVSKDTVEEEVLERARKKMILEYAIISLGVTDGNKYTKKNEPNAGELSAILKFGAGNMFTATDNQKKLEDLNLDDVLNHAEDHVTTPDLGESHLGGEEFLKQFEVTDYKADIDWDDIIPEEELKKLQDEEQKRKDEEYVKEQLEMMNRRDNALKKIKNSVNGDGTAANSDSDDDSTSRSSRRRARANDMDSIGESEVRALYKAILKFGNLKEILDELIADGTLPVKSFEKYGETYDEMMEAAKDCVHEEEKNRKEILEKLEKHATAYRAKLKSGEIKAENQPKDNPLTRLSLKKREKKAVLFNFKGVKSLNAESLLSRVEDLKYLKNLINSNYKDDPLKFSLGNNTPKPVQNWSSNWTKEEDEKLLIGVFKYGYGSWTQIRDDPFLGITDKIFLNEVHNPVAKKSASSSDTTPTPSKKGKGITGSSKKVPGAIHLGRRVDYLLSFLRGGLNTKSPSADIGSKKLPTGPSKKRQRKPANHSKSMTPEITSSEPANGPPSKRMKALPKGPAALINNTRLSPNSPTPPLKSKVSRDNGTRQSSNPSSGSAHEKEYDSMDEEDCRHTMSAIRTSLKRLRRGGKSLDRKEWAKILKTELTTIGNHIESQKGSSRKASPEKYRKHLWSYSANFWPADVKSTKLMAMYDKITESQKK

With `Cn1cc(CN2CCC(F)(F)C3(CCN(c4cnccn4)C3)C2)cn1` (stereo unspecified), the PXC50 in [1] (MAX_EFFECT 6.650831354) and in experiment [1] (MAX_EFFECT 15.31690141) was less than 4 throughout. Also, the Percent Effect in experiment [2] is -4.19%; in experiment [3], 2.7%; in [4], 6.66%; in experiment [5], -1.14%; in the experiment on Trypanosoma cruzi, 0%; in experiment [6] (33.3 µM), 4.17%. Also, the Percent Effect in experiment [7] was -3.47%; in the experiment listed under Homo sapiens, 5.63%; in experiment [8] it was 8.91%; in experiment [9], 8.54%; in experiment [10], -4.16%.

In the case of `Cc1nn(CCO)c(C)c1CNC1CCC(C)(C)c2ccccc21` (stereo unspecified), the Percent Effect was -3.92% in [2]; 8% in [3]; -5.82% in [4]; 14.7% in [5]; 7.3% in the experiment with Trypanosoma cruzi; 2.7% in experiment [6] (30 µM). The Percent Effect in experiment [6] (33.3 µM) was 9.38%; in [7], 9.42%; in the experiment listed under Homo sapiens, 23.6%; in experiment [8], 1.64%; in experiment [9], 13.6%; in experiment [10], -6.8%.

On to `CN(CC1CC1)c1ccc2ccc(C(=O)NCCN3CCOCC3)cn12`, for which the PXC50 in experiment [1] (BOTTOM -1.512370452, HILLSLOPE 1.01203919, MAX_EFFECT 54.40140845, TOP 92.97919978) was 4.18; in experiment [1] (BOTTOM -1.802135636, HILLSLOPE 1.091019119, MAX_EFFECT 56.05700713, TOP 88.72898538), 4.23. Further, the Percent Effect is 0.0454% in [2]; 6.49% in experiment [3]; -2.21% in [5]; 2.06% in the experiment with Trypanosoma cruzi; 2.28% in experiment [6] (33.3 µM); 0.944% in experiment [7]. Further, the Percent Effect was 29.3% in the experiment filed under Homo sapiens, 34.8% in [8], 15% in [9] and -2.15% in experiment [10].

With `CCC(CO)NC(=O)c1ccc2ccc(N(C)CC3CC3)n2c1` (stereo unspecified), the PXC50 in [1] (MAX_EFFECT 27.99295775) and in [1] (MAX_EFFECT 39.42992874) was less than 4 throughout. In addition, the Percent Effect is 3.49% in experiment [2]; 3.9% in [3]; 0.399% in experiment [5]; 3.56% in the experiment on Trypanosoma cruzi; 0.457% in experiment [6] (33.3 µM); 15.2% in experiment [7]. For the same molecule, the Percent Effect in the experiment listed under Homo sapiens was 8.81%; in experiment [8], 12.6%; in experiment [9], 15%; in experiment [10], -3.69%.

For the molecule `CCC(C(=O)NCc1ccncc1)N(c1cccc(C)c1)S(C)(=O)=O` (stereo unspecified), the Percent Effect in experiment [2] is -2.54%; in [3], 2.67%; in [4], 0.78%; in experiment [5], 9.85%; in the experiment on Trypanosoma cruzi, 5.16%; in [6] (30 µM), 10.3%. The Percent Effect was 9.38% in experiment [6] (33.3 µM); 7.32% in experiment [7]; 18.8% in the experiment listed under Homo sapiens; 2.73% in experiment [8]; 13.6% in [9]; -7.66% in experiment [10].
